Assay in all cases: NCI-60 one-dose screen, 48 h (100 = growth as untreated, 0 = no growth, -100 = all killed)
The test system of assay [1] is SR leukemia. The conditions noted are these: 10 µM unless noted.
Assay [2] deals with RPMI-8226 leukemia. The conditions noted are these: 10 µM unless noted.
Assay [3] concerns OVCAR-8 ovarian. The conditions noted are these: 10 µM unless noted.
The subject of assay [4] is OVCAR-5 ovarian. The conditions noted are these: 10 µM unless noted.
Assay [5] relates to OVCAR-4 ovarian. The conditions noted are these: 10 µM unless noted.
The test system of assay [6] is SK-OV-3 ovarian. The conditions noted are these: 10 µM unless noted.
Assay [7] relates to IGROV1 ovarian. The conditions noted are these: 10 µM unless noted.
Assay [8] relates to OVCAR-3 ovarian. The conditions noted are these: 10 µM unless noted.
The subject of assay [9] is HS 578T breast. The conditions noted are these: 10 µM.
Assay [10] deals with NCI/ADR-RES ovarian. The conditions noted are these: 10 µM unless noted.
For assay [11], the system named is T-47D breast. The conditions noted are these: 10 µM unless noted.
In assay [12] the test system is MDA-MB-435 melanoma. The conditions noted are these: 10 µM unless noted.
The subject of assay [13] is SW-620 colon. The conditions noted are these: 10 µM unless noted.
Assay [14] concerns MCF7 breast. The conditions noted are these: 10 µM unless noted.
In assay [15] the test system is HCT-116 colon. The conditions noted are these: 10 µM unless noted.
Assay [16] deals with KM12 colon. The conditions noted are these: 10 µM unless noted.
The subject of assay [17] is BT-549 breast. The conditions noted are these: 10 µM unless noted.
Assay [18] has as its system HCC-2998 colon. The conditions noted are these: 10 µM.

The panel holds about 83,000 compounds, 20% with a hit somewhere; the sample as a whole holds those more often.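 Percent growth is the endpoint: 0 to 100 indicates growth inhibition (40 means 60% inhibition), 0 means no net growth, and negative values indicate cell death.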 Values without a mark were called inactive. Calls of active or inactive are those of the source. Rule for the calls: active = growth percent below 10; inactive = the rest.

Regarding `O=C(Nc1cccc([N+](=O)[O-])c1)c1ccc(Cl)c(Cl)c1`, the growth in [1] is 80.7%; in [2], 79.1%; in [3] it was 43.5%; in [4], 94.2%; in assay [5], 16.7%; in assay [6] it was 53.3%. For the same molecule, the growth was 47% in assay [7]; 53.8% in assay [8]; 70% in assay [9]; 79% in assay [10]; 54.8% in assay [11]; 92% in [12]. The growth was 96.2% in assay [13], 49% in assay [14], 56.8% in assay [15] and 93.8% in assay [16].

In the case of `C1=C\COCc2cc(ccc2OCCN2CCCC2)Nc2nccc(n2)-c2cccc(c2)COC/1`, the growth was -8.75% (active) in assay [1]; -32% (active) in assay [2]; 6.66% (active) in assay [3]; -6.58% (active) in [4]; -4.87% (active) in assay [5]; -27.6% (active) in assay [6]. The growth in assay [7] is -18.7% (active); in assay [8], 2.03% (active); in [10], 0.945% (active); in assay [11], -23.5% (active); in assay [17], 21.9%; in [12], -54.6% (active). In addition, the growth in assay [13] was 3.2% (active); in assay [14], -25.1% (active); in [15] it was 1.18% (active); in [18] it was -16.4% (active); in assay [16] it was -9.97% (active).

For the molecule `Nc1ncnc2c1c(-c1cccc(OCc3ccccc3)c1)cn2C1CC(CN2CCC2)C1` (stereo not given), the growth was -17.7% (active) in [1]; -24% (active) in assay [2]; 34.9% in assay [3]; 36% in [4]; 57.4% in [5]; 40.2% in assay [6]. Also, the growth was 22.4% in assay [7]; 58.8% in [8]; 35.4% in assay [10]; -38.2% (active) in [11]; 33% in assay [17]; -43.6% (active) in assay [12]. For the same molecule, the growth is 3.94% (active) in [13], -22% (active) in assay [14], 9.54% (active) in assay [15] and 17% in [18].

With `O=C(Nc1cccc(Cl)c1)Nc1ncc(CCNc2ncnc3ccsc23)s1`, the growth is 19.3% in [1]; 7.45% (active) in [2]; 1.53% (active) in [3]; 64.6% in [4]; 24.6% in assay [5]; 47.5% in assay [6]. Also, the growth was 36% in [7]; 38.3% in assay [8]; 9.39% (active) in [10]; -16.9% (active) in [11]; 0.164% (active) in assay [17]; 12.5% in assay [12]. The growth in [13] is 62.6%; in assay [14], 11.8%; in [15], 17.9%; in assay [18], 80.1%.

Consider `COc1cc2ncnc(Nc3cccc(Cl)c3F)c2cc1OC(=O)N1CCN(C)C[C@H]1C`, for which the growth in assay [1] was 62.6%; in assay [2] it was 76.4%; in assay [3], 64.2%; in assay [4], 46.5%; in assay [5], 103%; in assay [6], -6.41% (active). Besides, the growth was 16.4% in assay [7]; 69.5% in assay [8]; 64.3% in assay [10]; 28.5% in [11]; 93.8% in [17]; 94.3% in [12]. Also, the figures for the growth in assay [13], in assay [14] and in assay [15] were 94.2%, 63.2% and 87.5%, respectively.

Consider `NC(=O)c1c(OCc2c(F)cc(Br)cc2F)nsc1NC(=O)NCCCCN1CCCC1`, for which the growth in assay [1] is -34.4% (active); in [2], -26.3% (active); in [3] it was 19.4%; in assay [4], -14.8% (active); in assay [5], -41.6% (active); in [6] it was 52.2%. In addition, the growth in [7] was -32.4% (active); in assay [8], -34.1% (active); in [10] it was 20.2%; in assay [11], -45.1% (active); in [17] it was -51.2% (active); in assay [12] it was -58.9% (active). The growth in assay [13] is -60.5% (active); in assay [14], 1.88% (active); in assay [15] it was -37.9% (active); in [18], -13.8% (active); in assay [16], -4.19% (active).

As for `O=C(c1ccccc1)C(c1ccccc1)N1CCOCC1` (stereo not given), the growth is 95.6% in assay [1]; 101% in assay [2]; 105% in assay [3]; 105% in assay [4]; 108% in assay [5]; 105% in assay [6]. In addition, the growth in [7] is 104%; in assay [8] it was 101%; in [9] it was 97%; in assay [10], 98.6%; in [11], 98.8%; in assay [12] it was 109%. The growth was 103% in assay [13]; 98.3% in assay [14]; 102% in assay [15]; 102% in [18]; 99.1% in assay [16].

On to `COc1ccc(Br)cc1NC(=O)Nc1cccc2c1ccn2Cc1ccnc(N)c1`, for which the growth in assay [1] was 7.97% (active); in [2], 15.2%; in assay [3], 21.2%; in [4] it was 47.8%; in assay [5], 38.8%; in [6], 26.7%. The growth is 36.3% in [7]; 67.4% in assay [8]; 31.1% in [10]; 6.9% (active) in assay [11]; 51.1% in [17]; 11.1% in [12]. In addition, the results for the growth in assay [13], in [14] and in [15] were 19.4%, 16.5% and 16.8%, respectively.

Take `C[C@@H](Oc1cc(-n2cnc3ccc(CN4CCN(C)CC4)cc32)sc1C(N)=O)c1ccccc1C(F)(F)F`: the growth in assay [1] was -19.6% (active); in assay [2], 34.2%; in assay [3] it was 5.18% (active); in [4], 19.9%; in [5], 33.8%; in [6], -2.74% (active). The growth in [7] is 16.8%; in assay [8], 38%; in assay [10] it was 18.5%; in assay [11], 40.8%; in assay [17], 24.9%; in assay [12], 9.74% (active). Further, the growth in [13] was 13.6%; in [14], 17.7%; in assay [15], 17.6%; in assay [18], 14.1%.

The values above are taken from PubChem BioAssay (NCI).
